Source: ChEMBL document CHEMBL3988442, “University of Dundee, Small-Polar-MMV Screening Library” (2021)

Columns and labels:
[1] = target: T1, Aspartate--tRNA(Asp/Asn) ligase (Mycobacterium tuberculosis (strain ATCC 25618 / H37Rv)) (UniProt P9WFW3); test: Assay for Asp RNA synthetase-1 from Mycobacterium tuberculosis; assay type: functional; parameters: scale not given: direction of the effect not stated beside the values; settings: 30 µM; note: in the data most compounds retested in dose-response had high values
T1 sequence (whole entry): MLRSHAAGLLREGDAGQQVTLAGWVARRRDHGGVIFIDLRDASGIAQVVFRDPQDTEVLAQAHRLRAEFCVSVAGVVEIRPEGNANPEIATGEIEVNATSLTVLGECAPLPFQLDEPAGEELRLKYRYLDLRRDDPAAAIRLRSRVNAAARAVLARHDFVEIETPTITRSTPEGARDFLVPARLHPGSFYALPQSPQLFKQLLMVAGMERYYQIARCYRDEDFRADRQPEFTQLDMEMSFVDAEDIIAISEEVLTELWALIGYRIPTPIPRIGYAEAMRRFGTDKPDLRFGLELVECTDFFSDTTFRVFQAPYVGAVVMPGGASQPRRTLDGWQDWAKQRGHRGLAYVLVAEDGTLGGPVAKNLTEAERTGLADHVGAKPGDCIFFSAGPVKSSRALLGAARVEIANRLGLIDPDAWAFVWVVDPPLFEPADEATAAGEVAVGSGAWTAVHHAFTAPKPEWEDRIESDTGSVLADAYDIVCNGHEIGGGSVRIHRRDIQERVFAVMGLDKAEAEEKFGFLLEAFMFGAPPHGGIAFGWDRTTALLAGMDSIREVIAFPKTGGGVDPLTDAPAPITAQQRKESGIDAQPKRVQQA

[2] = target: Shiga toxin 2 (Escherichia coli O157:H7) (UniProt P09385+P09386); test: E. coli 0.157:H7 Shiga Toxin SOP - stx2 screening assay; assay type: functional; parameters: scale not given: direction of the effect not stated beside the values; settings: 30 µM

| Structure (SMILES) | Percent Effect [1] | Percent Effect [2] |
| --- | --- | --- |
| O=C(c1cccc2c1OCO2)N1CCCC(n2cccn2)C1 (centres undefined) | -0.706% | 17.8% |
| Cn1ccc(CN2CCCC2c2ccc3c(c2)OCCCO3)cc1=O (centres undefined) | -1.54% | -60% |
| CNS(=O)(=O)c1cccc(C(C)NCc2ccccc2)c1 (centres undefined) | -1.42% | -14.4% |
| Cc1cccnc1NCCNC(=O)[C@H]1CNC[C@@H](C(=O)N2CCCC2)C1 | -0.342% | -7.88% |
| CN(Cc1cnccn1)C(=O)c1ccnc(OC2CCC2)c1 | 3.71% | -6.19% |
| CCSc1cc(C(=O)NCc2ccccc2O)ccn1 | 2.33% | 11.7% |
| O=C(Nc1cccc(CN2CCOC2=O)c1)N1CCOCC1 | 1.78% | -57.1% |
| O=C(Cc1ccc2c(c1)OCO2)N1CCCN(c2ccccc2)CC1 | 3.17% | 3.72% |
| c1coc(-c2nnc(CN3CCCC(CN4CCCCCC4)C3)o2)c1 (centres undefined) | 2.88% | -14.6% |
| Cc1n[nH]c(=O)c2c(NC(=O)CN3CCOC(C)C3)oc(C)c12 (centres undefined) | -3.61% | -52.2% |
| Cc1ccc(CN2CC(C(=O)Nc3ccccc3)C3(CCOCC3)C2)s1 (centres undefined) | 8.04% | -1.18% |
| O=C(c1ccccn1)N1Cc2nccn2CC(CN2CCOCC2)C1 (centres undefined) | 11.5% | -21.6% |
| COc1cccc2c1OCC(CNC(=O)CSc1nc(N)n[nH]1)C2 (centres undefined) | 2.1% | 6.55% |
| CC(NC(=O)NCC1(c2ccc(F)cc2)CCC1)c1nncn1C (centres undefined) | 2.25% | 32.9% |
| O=C(O)CCc1cc2n(n1)CCCN(C(=O)c1ccc3cc[nH]c3c1)C2 | -1.19% | -1.98% |
| Cc1cccc(CC(=O)NCCCOC(C)C)c1 | -4.16% | -10.2% |
| Cc1cnn(CC2CN(c3cnc4ccccc4n3)CCO2)c1 (centres undefined) | -11.1% | -0.837% |
